Screening data (PubChem)
Compounds with a hit are over-represented: about 8.3% of the library has one in this group of screens.
HCMV inh = human cytomegalovirus inhibition; HFF cells, HCMV-luciferase reporter, 72 h; active compounds read low; activity change, negative = inhibition, % at 57.5 µM; 410,000 compounds, 4.5% hits; in the data active = activity change below about -60%; inconclusive = no clear call, values can overlap the other calls; inactive = above about -39%
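Cell-based, HFFs, 1000 cells/well, 16 h 37C; cpds in DMSO + HCMV-luc, MOI 1 PFU/cell; 72 h 37C; OneGlo luminescence after 5 min RT; norm. to buffer vs Salinomycin 10uM.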
MARV entry inh = blocks Marburg virus binding to or entry into cells; Marburg virus pseudotyped entry inhibition, cell reporter; Potency, µM (titrated, usually from 37.8 µM), for inactives: at the top dose activity change, negative = inhibition, usual class: inhibitors; 300,000 compounds, 1.8% hits; calls by dose curve; tested in HEK293 cells; note: potency is the fitted concentration of half-maximal effect
LASV entry inh = Lassa virus entry inhibition; Lassa virus pseudotype entry inhibition, cell reporter; Potency, µM (doses to about 37.9 µM), inactives show at the top dose activity change, negative = inhibition, hits mostly inhibitors; 300,000 compounds, 1.2% hits; calls by dose curve; tested in HEK293 cells; note: potency is the fitted concentration of half-maximal effect; nearly all actives have a fitted effect of over 50% in size
HCV inhibitor = inhibitors of hepatitis C virus infection. Huh7.5.1 HCVcc-Cre infection, luciferase reporter, 44 h. Potency, µM (series often up to 41.8 µM), for the others: at the highest dose activity change, negative = inhibition, most hits filed as inhibitors. 340,000 compounds, 3.4% hits; note: potency is the fitted concentration of half-maximal effect
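After 44 h co-culture of compound, cells and HCVcc-Cre (~0.5 moi), substrate is added for 15 min at room temperature and luciferase measured over 15 sec. Cells were seeded at 1,000/well and pre-cultured 4 h.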
FBPA Giardia inh = blocks Giardia fructose-bisphosphate aldolase activity | A8B2U2 | purified Giardia FBPA | Potency, µM (series often up to 59.6 µM), inactives show at the highest dose activity, negative = inhibition, usual class: inhibitors | 290,000 compounds, 0.71% hits; note: potency is the fitted concentration of half-maximal effect; nearly all actives have a fitted effect of over 55% in size
Target sequence (A8B2U2 whole entry, looked up): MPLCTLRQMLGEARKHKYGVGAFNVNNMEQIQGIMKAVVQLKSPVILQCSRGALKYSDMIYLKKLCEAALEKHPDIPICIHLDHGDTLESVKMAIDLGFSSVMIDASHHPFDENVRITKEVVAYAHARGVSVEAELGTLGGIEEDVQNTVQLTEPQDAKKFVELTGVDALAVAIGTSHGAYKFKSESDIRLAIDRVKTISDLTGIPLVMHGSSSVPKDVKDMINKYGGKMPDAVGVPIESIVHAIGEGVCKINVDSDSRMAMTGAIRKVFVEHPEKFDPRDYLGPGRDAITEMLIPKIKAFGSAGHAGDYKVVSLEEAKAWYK
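Giardia FBPA (40 nM reagent) was preincubated 10 min at RT with compound (up to 57.5 uM final), then substrate plus GAPDH/TPI/NAD/arsenate coupling system with diaphorase/resazurin was added; resorufin fluorescence (525/598 nm) was read after 20 min.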
FMDV inh = antivirals against foot and mouth disease virus; FMDV antiviral cell-based qHTS; AID 1159524; 410,000 compounds, 1.2% hits; Potency, µM (doses to about 57.9 µM), for inactives: top-dose activity change, negative = inhibition, actives largely listed as inhibitors; calls by dose curve; tested in HEK293T cells; note: read-out not given here; potency is the fitted concentration of half-maximal effect; nearly all actives have a fitted effect of over 45% in size
Active calls of the source: *; u = inconclusive; x = not tested or not shown; + = active, no number; ! = a repeat was not active; [ ] = remark or other dose. Unless noted, calls come from the whole dose curve; as a rule, active = well fitted curve in the direction sought with a large enough effect; inconclusive = small, poorly fitted or top-dose-only effect, or another doubt; inactive = no such curve, though single readings can be large; an effect the other way counts as inactive or inconclusive. % is set by controls: 0 for no effect and ±100 for the full control effect.

SMILES | HCMV inh | MARV entry inh | LASV entry inh | HCV inhibitor | FBPA Giardia inh | FMDV inh
O=C(Nc1ccc(Oc2ccc3nc(NC(=O)c4ccccc4)[nH]c3c2)cc1)Nc1cc(C(F)(F)F)ccc1F | x | x | 6.3µM* | x | x | x
Nc1nc(N2CCCCC2)c(C=O)c(N2CCCCC2)n1 | 13 | -24%[46.1 µM] | u | 11% | u | 13%
CCc1nn(CCCC(=O)NCc2cc(Br)ccc2OC)c(=O)c2cc3occc3n12 | -37 | u | -7%[46.1 µM] | 10µM* | 8% | -14%
O=C(c1ccccn1)N(Cc1cccs1)C1(C(=O)NC2CCCCC2)CCCCC1 | 5 | u | -13% | 11µM* | 8% | -4%
O=C(CN(CC(=O)Nc1ccc(Br)cc1)CC(=O)Nc1ccc(Br)cc1)Nc1ccc(Br)cc1 | -17 | x | x | x | x | x
O=C(COC(=O)c1c[nH]c2ccccc12)Nc1ccccc1 | -7 | -14% | 8% | -20% | x | -7%
CCOc1ccc(NC(=O)CN2C(=O)CSc3ccc(S(=O)(=O)N4CCCC4)cc32)cc1 | + | x | x | u | x | -1%
C[C@@H]1CN([C@@H](C)CO)C(=O)CCCn2cc(nn2)CO[C@H]1CN(C)C(=O)C1CCCCC1 | -31 | x | x | x | x | x
CCOC(=O)c1cccc(-n2nnc3c(sc4nc(C)c(Br)c(C)c43)c2=O)c1 | u | 3%[46.1 µM] | -15%[46.1 µM] | x | x | -4%
CC(C)COc1ccc(C/C(N)=N/n2cnnc2)cc1 | -94* | 1µM* | u | 14µM* | -6% | -17%
Cc1cc2cc(CNS(=O)(=O)c3ccc4ccccc4c3)ccc2n1C | 14 | x | x | 9% | -15% | -11%
O=C(CNC(=O)c1cccc(Br)c1)N/N=C/c1ccc[nH]1 | u | 6.3µM* | u | 3.2µM* | -22% | 17%
COc1ccc(N/C=C/C(=O)c2sc(-c3ccccc3)nc2C)cc1 | -61* | u | u | 10µM* | -1% | -31%
COc1cccc(-n2cc(CN(C)Cc3nc(Cc4cccc(F)c4)no3)cn2)c1 | 11 | 6%[46.1 µM] | u | -19% | -6% | -4%
COc1ccc(C2C3=C(CC(C)(C)CC3=O)Oc3ncn(Cc4ccco4)c(=N)c32)cc1 (centres undefined) | 9 | u | u | u | 13% | 28µM*
COc1ccc(-n2c(=O)c(CCc3ccccc3)nc3cnc(N4CCNCC4)nc32)cc1 | x | x | x | x | -8% | -8%
Cc1ccc(NC(=O)c2cnc(SCC(=O)N3CCCc4ccccc43)n(C)c2=O)cc1C | u | x | 29%[46.1 µM] | x | x | -17%
COc1cc(=O)n2c(c1C(=O)N(C)Cc1nonc1C)CCN(C(=O)c1cc(C)cc(C)c1)CC2 | x | x | x | x | x | 15%
Cc1nc2c(c(C)nn2-c2ccccc2)c(C)c1CCC(=O)Nc1ccc(CN2CCCC2)cc1 | -64* | 10µM* | u | u | -9% | -25%
Cc1ccc(NC(=O)C2CCN(c3ncnc4c3nc3n4CCCCC3)CC2)nc1 | -91* | x | x | 13µM* | x | u
CCOC(=O)c1c(NC(=O)COC(=O)c2ccc(Cl)nc2)sc(C(=O)N(C)C)c1C | -19 | 13% | 17% | -9% | x | -27%
O=C(NCCCN1CCN(c2ccc(F)cc2)CC1)c1ccc2nc(Cc3ccccc3)oc2c1 | u | x | -16%[46.1 µM] | x | x | 11µM*
Nc1ncnc2c1nc(Br)n2C1O[C@H]2COP(=O)(O)O[C@@H]2C1O (some centres undefined) | x | 3.2µM* | x | x | -2% | x
COc1ccc(CNc2ncnc3ccc(-c4c(C)noc4C)cc23)c(OC)c1 | x | x | x | x | 4% | 24%
COc1cccc(C(NC(C)=O)c2ccc3cccnc3c2O)c1 (centres undefined) | -99* | u | u | 4.5µM* | -24% | -18%
SMILES | HCMV inh | MARV entry inh | LASV entry inh | HCV inhibitor | FBPA Giardia inh | FMDV inh
O=C(NC1CCCCC1)O[C@H]1CC[C@@]23CCCN2C(=O)CCC[C@H]3[C@H]1Cc1ccccc1 | -23 | x | x | x | x | x
CN1C(=O)C(CC(=O)Nc2ccccc2F)N(NC(=O)c2ccc(Br)cc2)C1=S (centres undefined) | 0 | 13µM* | -15%[46.1 µM] | 1% | u | 12%
COc1ccc(CCNC(=O)c2ccc3c(c2)OCCO3)cc1 | 59 | u | u | -2% | 0% | 9%
COc1cc(-c2cc(N)n(S(=O)(=O)c3ccc(F)cc3)n2)cc(OC)c1OC | -6 | x | x | u | -14% | u
Cc1cccc(NC(=O)c2cc(S(=O)(=O)c3ccccc3)ccc2Cl)c1 | -107* | u | u | 7.9µM* | -6% | -40%
Cc1c(N=Nc2c(-c3ccc([N+](=O)[O-])cc3)[nH]n(C(N)=S)c2=O)cccc1[N+](=O)[O-] | -96* | 2.8µM* | u | 8.9µM* | 4% | u
Cc1ccc(C)c(N2CCN(C(=O)COc3cc(=O)n(C)c4ccccc34)CC2)c1 | -24 | -24% | 18µM* | u | -10% | u
Nc1c(Cl)cc(C2=NCCn3c2c2ccc([N+](=O)[O-])cc2[n+]3[O-])cc1Cl | u | x | x | 10µM* | x | -15%
C[C@H](CO)N1C[C@H](C)[C@@H](CN(C)Cc2ccc(-c3ccccc3)cc2)Oc2ncc(C#C[C@@H](C)O)cc2C1=O | 6 | x | x | x | x | 2%
N#Cc1c(-c2ccccc2)c(-c2ccccc2)n(Cc2ccco2)c1NC(=O)c1cccs1 | -28 | u | u | 2.8µM* | 3% | 5%
Cc1cc(-c2ccc(C)c(S(=O)(=O)N(Cc3cccs3)C(C)C)c2)on1 | -77* | x | -30%[46.1 µM] | x | x | 0%
CNc1nc2cnc(Nc3cccc(C(F)(F)F)c3)cc2n1Cc1ccc(OC)c(OC)c1 | 20 | x | x | x | x | x
COC(=O)C1=C(C(=O)OC)[C@@H]2N(Cc3ccccc3)c3ccccc3[C@@]23C[C@@H](CO)N(C(=O)CC(C)C)C3=N1 | x | -38%[14.2 µM] | x | x | x | x
Cc1nnc(N2CCC(C(=O)NCc3ccc(F)cc3)CC2)c2nn(-c3ccc(Cl)cc3)c(C)c12 | -86* | x | -9%[46.1 µM] | x | x | -28%
O=C(NCCCN1CCN(c2ccccc2)CC1)c1nnc(Cc2ccc(F)cc2)o1 | -11 | x | 6%[46.1 µM] | x | x | -29%
COC(=O)c1cc(=O)n(Cc2ccc(F)cc2)c(=Nc2ccccc2)s1 | -14 | x | x | u | -11% | u
CC(=O)Nc1ccccc1C | u | x | x | 38% | x | -19%
CC(=O)Nc1ccc(S(=O)(=O)NC2CCSc3ccccc32)cc1 (centres undefined) | -30 | 10µM* | u | -6% | -6% | 6%
